# Test results from publication PMC5540273 (PLoS ONE, 2017).
# Test system: T1, YANK2
# T1 construct: gene STK32B
# Settings: concentration: 1 μM,replicates: in singlicate; n = 1
# 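Also: KINOMEscan kinase panel screen.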
row,SMILES,%Inh [%]
1,CS(=O)(=O)c1cccc(CNc2nc(Nc3ccc4c(c3)[C@@H]3C[C@@H]4CNC3=O)ncc2C(F)(F)F)c1,0
2,COc1cccc(OC)c1C(=O)Nc1cccc(-c2nn3ccccc3c2-c2ccnc(Nc3cccc(F)c3)n2)c1 [GSK361065],11
3,OCCn1cc(-c2cnc3nnn(Cc4ccc5ncccc5c4)c3n2)cn1,0
4,CC(=O)Nc1ccc(-c2cc3ncnc(SCC(=O)O)c3s2)cc1,0
5,CCN1CCN(CCCC(=O)Nc2n[nH]c3nc(-c4ccc(O)cc4)c(Br)cc23)CC1 [SB-731579],0
6,O=C(Nc1cccc(Oc2ccc3nccn3n2)c1)Nc1cccc(C(F)(F)F)c1,0
7,Nc1nccc(-c2ccc3c(N)n[nH]c3c2)n1 [GSK1034945],0
8,COc1cc2c(Nc3ccc(NC(=O)c4ccccc4)cc3)ncnc2cc1OCCCN1CCOCC1 [GSK301329],0
9,COC(=O)c1cccc(NC(=O)NC2CCN(c3ccnc(Nc4cc(OC)c(OC)c(OC)c4)n3)C2)c1 (stereo not shown) [GSK1379767],0
10,COC(=O)Nc1nc2cc(Oc3ccc(NC(=O)Nc4cc(C(F)(F)F)ccc4Cl)cc3)ccc2[nH]1.Cl [GW697465],0
11,COc1cc2ncn(-c3cc(OCC4CCCCC4)c(C(N)=O)s3)c2cc1OC [GSK204559],8
12,CCCC(=O)Nc1n[nH]c2ncccc12 [SB-601436],0
13,Cl.c1ccc(Oc2ccc(Nc3ccnc4cc(-c5ccc(CN6CCNCC6)o5)ccc34)cc2)nc1 [GW567142],0
